PubChem BioAssay (NCATS)
Records with an inconclusive call do not appear. Calls of active or inactive are those of the source. Unless noted, the call rests on the fitted dose curve. Square brackets hold non-standard residues; d marks the D form. Peptide text beside a SMILES is read from it. * marks the point of attachment. Sta = CC(C)C[C@H](N)[C@@H](O)CC(=O)O; Isovaleryl = CC(C)CC(=O)*

Tests used:
[1] = qHTS for Inhibitors of the Functional Ribonucleoprotein Complex (vRNP) of Lassa (LASV) Arenavirus: LASV Primary Screen - GLuc reporter signal (AID 1347082; calls by dose curve; tested in HEK293 reporter line; further: nearly all actives have a fitted effect of over 60% in size)
[2] = qHTS for Inhibitors of the Functional Ribonucleoprotein Complex (vRNP) of Lassa (LASV) Arenavirus: Viability assay - alamar blue signal for LASV Primary Screen (AID 1347083; calls by dose curve; tested in HEK293 reporter line; further: nearly all actives have a fitted effect of over 80% in size)
[3] = qHTS for Inhibitors of the Functional Ribonucleoprotein Complex (vRNP) of Lymphocytic Choriomeningitis Arenaviruses (LCMV): Viability assay - alamar blue signal for LCMV Primary Screen (AID 1347085; calls by dose curve; tested in HEK293 reporter line; further: nearly all actives have a fitted effect of over 80% in size)
[4] = target: Nucleoprotein (Lymphocytic choriomeningitis virus (strain Armstrong)) (UniProt P09992); test: qHTS for Inhibitors of the Functional Ribonucleoprotein Complex (vRNP) of Lymphocytic Choriomeningitis Arenaviruses (LCMV): LCMV Primary Screen - GLuc reporter signal (AID 1347086); further: nearly all actives have a fitted effect of over 70% in size
Further: series mostly up to about 57 µM.
On the % scale 0 is the no-effect control and ±100 the full control effect.

Chain of Nucleoprotein (Lymphocytic choriomeningitis virus (strain Armstrong)) (P09992 whole entry, looked up): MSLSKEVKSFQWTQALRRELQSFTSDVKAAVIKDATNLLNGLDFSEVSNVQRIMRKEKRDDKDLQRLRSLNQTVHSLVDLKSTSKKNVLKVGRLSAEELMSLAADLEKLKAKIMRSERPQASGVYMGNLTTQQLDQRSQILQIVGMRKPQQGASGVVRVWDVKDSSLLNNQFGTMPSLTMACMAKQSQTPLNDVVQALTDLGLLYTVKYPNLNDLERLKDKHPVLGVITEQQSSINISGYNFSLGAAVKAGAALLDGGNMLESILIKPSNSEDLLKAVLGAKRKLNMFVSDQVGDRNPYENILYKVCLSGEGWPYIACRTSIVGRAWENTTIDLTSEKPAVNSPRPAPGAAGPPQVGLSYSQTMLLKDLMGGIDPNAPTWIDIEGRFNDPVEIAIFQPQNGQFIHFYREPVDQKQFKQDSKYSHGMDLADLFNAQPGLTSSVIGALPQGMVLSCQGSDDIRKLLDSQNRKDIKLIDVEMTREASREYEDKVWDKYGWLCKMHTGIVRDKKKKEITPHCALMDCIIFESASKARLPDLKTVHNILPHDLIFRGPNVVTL

CCC1Nc2cc(Cl)c(S(N)(=O)=O)cc2S(=O)(=O)N1 (configuration not stated)
inactive: Potency [1] | Potency [2] | Potency [3] | Potency [4]

CC(C)C(=O)OCc1cccc(OC(=O)[C@@H]2N3C(=O)[C@@H](NC(=O)Cc4ccccc4)[C@H]3SC2(C)C)c1
inactive: Potency [1] | Potency [2] | Potency [3] | Potency [4]

CCCOC(C(=O)OC1CCN(C)CC1)(c1ccccc1)c1ccccc1
inactive: Potency [1] | Potency [2] | Potency [3] | Potency [4]

CC(=O)Nc1ccc(OCCOCCOc2ccc(NC(C)=O)cc2)cc1
inactive: Potency [1] | Potency [2] | Potency [3] | Potency [4]

O=C(CCCN1CCN(c2ccccn2)CC1)c1ccc(F)cc1
inactive: Potency [1] | Potency [2] | Potency [3] | Potency [4]

COc1cc(C(=O)OCCCN2CCCN(CCCOC(=O)c3cc(OC)c(OC)c(OC)c3)CC2)cc(OC)c1OC
inactive: Potency [1] | Potency [2] | Potency [3] | Potency [4]

CC(C)CC(=O)N[C@H](C(=O)N[C@H](C(=O)N[C@@H](CC(C)C)[C@@H](O)CC(=O)N[C@@H](C)C(=O)N[C@@H](CC(C)C)[C@@H](O)CC(=O)O)C(C)C)C(C)C (Isovaleryl-VV[Sta]A[Sta]-OH)
inactive: Potency [1] | Potency [2] | Potency [3] | Potency [4]

CCCCNc1cc(C(=O)O)cc(S(N)(=O)=O)c1Oc1ccccc1
inactive: Potency [1] | Potency [2] | Potency [3] | Potency [4]

CCC(=O)Oc1ccc2c(c1)CC[C@@H]1[C@@H]2CC[C@@]2(C)[C@H]1C[C@@H](OC(=O)CC)[C@@H]2OC(=O)CC
inactive: Potency [1] | Potency [2] | Potency [3] | Potency [4]

NS(=O)(=O)c1cc2c(cc1Cl)NCNS2(=O)=O
inactive: Potency [1] | Potency [2] | Potency [3] | Potency [4]

O=C(O)[C@H](O)[C@@H](O)[C@H](O[C@@H]1O[C@H](CO)[C@H](O)[C@H](O)[C@H]1O)[C@H](O)CO
inactive: Potency [1] | Potency [2] | Potency [3] | Potency [4]

O=C1C(CCS(=O)c2ccccc2)C(=O)N(c2ccccc2)N1c1ccccc1 (configuration not stated)
inactive: Potency [1] | Potency [2] | Potency [3] | Potency [4]

CCCCCCCCOc1ccccc1C(=O)Nc1ccc(C(=O)OCC[N+](C)(CC)CC)cc1
inactive: Potency [1] | Potency [2] | Potency [3] | Potency [4]

CCN(CC)C(=O)Nc1ccc(OCC(O)CNC(C)(C)C)c(C(C)=O)c1 (configuration not stated)
inactive: Potency [1] | Potency [2] | Potency [3] | Potency [4]

CCOC(=O)c1c(N)sc2c1CCN(Cc1ccccc1)C2
inactive: Potency [1] | Potency [2] | Potency [3] | Potency [4]

CCOC(=O)c1ccc(NC(=O)CN2CCCCC2)cc1
inactive: Potency [1] | Potency [2] | Potency [3] | Potency [4]

C[C@@H]1CC[C@@]2(OC1)O[C@H]1C[C@H]3[C@@H]4CC[C@H]5C[C@@H](O)CC[C@]5(C)[C@H]4CC(=O)[C@]3(C)[C@H]1[C@@H]2C
inactive: activity change, negative = inhibition [1] -9.4% [at 5.82 µM] | activity change, negative = reduced viability [2] -7.37% [at 5.82 µM] | activity change, negative = lower viability [3] -0.186% [at 5.82 µM] | activity change, negative = inhibition [4] 19.7% [at 5.82 µM]

CCC(C(=O)OCCN1CCOC(c2ccccc2)C1C)c1ccccc1 (configuration not stated)
inactive: Potency [1] | Potency [2] | Potency [3] | Potency [4]

COc1ccc(C(Cl)=C(c2ccc(OC)cc2)c2ccc(OC)cc2)cc1
inactive: Potency [1] | Potency [2] | Potency [3] | Potency [4]

COC(=O)C1=C(C)NC(C)=C(C(=O)O[C@@H]2CCCN(Cc3ccccc3)C2)[C@@H]1c1cccc([N+](=O)[O-])c1
inactive: Potency [1] | Potency [2] | Potency [3] | Potency [4]

CCOCC(O)COc1ccc(NC(=O)CC[S+](C)C)cc1 (configuration not stated)
inactive: Potency [1] | Potency [2] | Potency [3] | Potency [4]

CC(=O)[C@H]1CC[C@H]2[C@@H]3CC=C4C[C@@H](O)CC[C@]4(C)[C@H]3CC[C@]12C
inactive: Potency [1] | Potency [2] | Potency [3] | Potency [4]

OC(CCN1CCCCC1)(c1ccccc1)C1CC2C=CC1C2 (configuration not stated)
inactive: Potency [1] | Potency [2] | Potency [3] | Potency [4]

Nc1c2c(nc3ccccc13)CCCC2O (configuration not stated)
inactive: Potency [1] | Potency [2] | Potency [3] | Potency [4]

CC(C)C(=O)Nc1cccc(C2CN3CCSC3=N2)c1 (configuration not stated)
inactive: Potency [1] | Potency [2] | Potency [3] | Potency [4]

CC(C)(C)NCC(O)COc1cccc2c1CCC(=O)N2 (configuration not stated)
inactive: Potency [1] | Potency [2] | Potency [3] | Potency [4]

CCCOc1ccc(C(=O)OCCN(CC)CC)cc1N
inactive: Potency [1] | Potency [2] | Potency [3] | Potency [4]

COc1ccc2c(c1)c(CC(=O)O)c(C)n2C(=O)c1ccc(Cl)cc1
inactive: Potency [1] | Potency [2] | Potency [3] | Potency [4]

CC(C)(Cc1c[nH]c2ccccc12)NCC(O)COc1ccccc1C#N (configuration not stated)
inactive: Potency [1] | Potency [2] | Potency [3] | Potency [4]

CC(=O)O[C@H]1C[C@@H]2CC[C@@H]3[C@H](CC[C@@]4(C)[C@H]3C[C@H]([N+]3(C)CCCCC3)[C@@H]4OC(C)=O)[C@@]2(C)C[C@@H]1N1CCCCC1
inactive: Potency [1] | Potency [2] | Potency [3] | Potency [4]

C[C@]1(Cn2ccnn2)[C@H](C(=O)O)N2C(=O)C[C@H]2S1(=O)=O
inactive: Potency [1] | Potency [2] | Potency [3] | Potency [4]

O=c1oc2c(O)c(O)cc3c(=O)oc4c(O)c(O)cc1c4c23
inactive: Potency [1] | Potency [2] | Potency [3] | Potency [4]

CC1=CC(=O)c2ccccc2C1=O
inactive: Potency [1] | Potency [2] | Potency [3] | Potency [4]

CCOC(=O)C(C)(C)Oc1ccc(Cl)cc1
inactive: Potency [1] | Potency [2] | Potency [3] | Potency [4]

C[C@]12CC[C@@H]3c4ccc(O)cc4CC[C@H]3[C@@H]1C[C@@H](O)[C@@H]2O
inactive: Potency [1] | Potency [2] | Potency [3] | Potency [4]

Cc1cccc(N(C)C(=S)Oc2ccc3c(c2)CCC3)c1
inactive: Potency [1] | Potency [2] | Potency [3] | Potency [4]

CN1CCN(C2=Nc3cc(F)ccc3Cc3ccccc32)CC1
inactive: Potency [1] | Potency [2] | Potency [3] | Potency [4]

CCCCNc1ccc(C(=O)OCCN(C)C)cc1
inactive: Potency [1] | Potency [2] | Potency [3] | Potency [4]

CCCCCOc1ccc(C2SC(=O)NC2=O)cc1OCC (configuration not stated)
inactive: Potency [1] | Potency [2] | Potency [3] | Potency [4]

Nc1ccncc1N
inactive: Potency [1] | Potency [2] | Potency [3] | Potency [4]

OCC(O)CN1CCN(c2ccccc2)CC1 (configuration not stated)
inactive: Potency [1] | Potency [2] | Potency [3] | Potency [4]

CN(C)CCCN1c2ccccc2Sc2ccccc21
inactive: Potency [1] | Potency [2] | Potency [3] | Potency [4]

CCCOC(=O)c1ccc(N)cc1
inactive: Potency [1] | Potency [2] | Potency [3] | Potency [4]

CCCCCN(CCCCC)C(=O)C(CCC(=O)O)NC(=O)c1ccc(Cl)c(Cl)c1 (configuration not stated)
inactive: Potency [1] | Potency [2] | Potency [3] | Potency [4]

NC(=O)Cc1cccc(C(=O)c2ccccc2)c1N
inactive: Potency [1] | Potency [2] | Potency [3] | Potency [4]

C#C[C@]1(O)CC[C@H]2[C@@H]3[C@H](C)CC4=C(CCC(=O)C4)[C@H]3CC[C@@]21C
inactive: Potency [1] | Potency [2] | Potency [3] | Potency [4]

CCCCCC(=O)O[C@]1(C(C)=O)CC[C@H]2[C@@H]3CCC4=CC(=O)CC[C@]4(C)[C@H]3CC[C@@]21C
inactive: Potency [1] | Potency [2] | Potency [3] | Potency [4]

COc1ccc2[nH]c(S(=O)Cc3ncc(C)c(OC)c3C)nc2n1 (configuration not stated)
inactive: Potency [1] | Potency [2] | Potency [3] | Potency [4]

CN(C)CCOc1ccccc1Cc1ccccc1
inactive: Potency [1] | Potency [2] | Potency [3] | Potency [4]

COCCc1ccc(OCC2CO2)cc1 (configuration not stated)
inactive: Potency [1] | Potency [2] | Potency [3] | Potency [4]

COc1cc([C@H]2Oc3cc([C@H]4Oc5cc(O)cc(O)c5C(=O)[C@@H]4O)ccc3O[C@@H]2CO)ccc1O
inactive: Potency [1] | Potency [2] | Potency [3] | Potency [4]

NS(=O)(=O)c1ccc(N2CCCCS2(=O)=O)cc1
inactive: Potency [1] | Potency [2] | Potency [3] | Potency [4]

NC(=O)NNc1ccccc1
inactive: Potency [1] | Potency [2] | Potency [3] | Potency [4]
